“And” between values parts separate entries of the source, which are not always exact repeats. Identical values can stand only once. This is part of a sample that, as a whole, favours compounds with a hit. Of some 83,000 tested, about 20% had one in any assay.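 Assay: single dose, 48 h. Readout: percent growth (0 = no net growth; negative = cell death). Active: <10.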 The source made the active and inactive calls.

In the first test the test system is SW-620 colon. As to the kind of experiment: NCI-60 one-dose screen, 48 h (100 = growth as untreated, 0 = no growth, -100 = all killed). Conditions: 1 µM. The procedure:
Growth inhibition of the SW-620 human tumor cell line is measured as a screen for anti-cancer activity. Cells are grown in 96 well plates and exposed to the test compound for 48 hours. Compounds are tested at a single concentration, which is 10^-5 M for most compounds. The reported endpoint is percent growth (GI% or GIPRCNT), where numbers from 0 - 100% represent growth inhibition, and numbers from -100% - 0 represent cell death. For example, a value of 40 represents 60% growth inhibition. A value of 0 means no net growth occurred over the course of the experiment. A value of -40 indicates 40% of cells at the beginning of the experiment died by the end of the experiment. A value of -100 means all cells are dead at the end of the experiment.
NCI-60 Human Tumor Cell Lines Screen was performed using the standard one-dose NCI protocol, which is described in more detail at https://dtp.cancer.gov/discovery_development/nci-60/default.htm.
Compounds with GIPRCNT values below 10 were considered active. Activity score was based on GIPRCNT using the following formula: […]
Score is 0 for GIPRCNT values of 100 or above, 50 for GIPRCNT values of 0, and 100 for GIPRCNT values of -100.
Consider `CC/C(=C(\c1ccc(O)cc1)c1ccc(OCCN(C)C(=O)COCCNC(=O)Cc2ccc3c(c2)CN([C@@H]2CCC(=O)NC2=O)C3=O)cc1)c1ccccc1`, for which the growth was 57.5% (inactive).

Staying with this test, now noted: 10 µM.
For the compound `CC/C(=C(\c1ccc(O)cc1)c1ccc(OCCN(C)C(=O)COCCNC(=O)Cc2ccc3c(c2)CN([C@@H]2CCC(=O)NC2=O)C3=O)cc1)c1ccccc1`, the growth was 23.8% (inactive).

The same test, now with this note: 10 µM unless noted.
Turning to `CC1CCc2c(sc3nc(SCC(=O)c4cccc([N+](=O)[O-])c4)n(-c4ccccc4)c(=O)c23)C1` (stereo not given), the growth was 71.1% (inactive).
Take `CC(C)(C)OC(=O)N1C/C(=C\c2ccc(F)cc2)C(=O)/C(=C/c2ccc(F)cc2)C1`: the growth was -67.7% (active).
Still for that read-out and setting: the figure for `CCN1CCN(Cc2ccc(C(=O)Nc3cccc(Nc4ccc5c(OC)cccc5n4)c3)cc2C(F)(F)F)CC1` is 7.01% (active); for `COc1ccc(-c2cc(C)nc3[nH]c(=O)sc23)cc1` it is 98.1% (inactive); for `S=C(NCCc1ccccc1)Nc1ccc(OCc2nc3ccc(Cl)cc3[nH]2)cc1` it is 37% (inactive).
The same measure, in the same setting: the figure for `Cc1ccc2nc(SCc3ccccc3F)n(-c3ccccc3)c(=O)c2c1` is 104% (inactive); for `CC(C)(C)C(=O)C1CC(C#N)=C2C=Cc3c(ccc4ccccc34)N21` (stereo not given) it is 102% (inactive).
The same measure, in the same setting: the figure for `Clc1ccccc1Nc1nnc(-c2c[nH]c3ccccc23)o1` is 29% (inactive); for `Cc1ccc(C(=O)Nc2cc(-n3ccnc3C)cc(C(F)(F)F)c2)cc1C#Cc1cnc2cccnn12` it is 12.6% (inactive); for `COc1c(F)ccc(C(=O)Nc2ccc3nc(NC(=O)C4CCCN(S(=O)(=O)c5ccc(C(C)(C)C)cc5)C4)sc3c2)c1F` (stereo not given) it is 88.5% (inactive).
Turning to `NS(=O)(=O)c1ccc(N2N=C(c3ccc(NC(=O)Nc4ccccc4)cc3)CC2c2ccc(Br)cc2)cc1` (stereo not given), the growth is -3.46% (active).
For the compound `Nc1cc(-c2c[nH]c3ccc(F)cc23)nc2cc(-c3c[nH]c4ccccc34)nn12`, the growth was -66.1% (active).
Still for that read-out and setting: the figure for `COC(=O)c1cc(C(=O)C(F)(F)F)n2c3ccccc3c3ccccc3c12` is 83.9% (inactive); for `CCCCCCCCCCCCCCCCCC(=O)Nc1ccc(OC)cc1` it is 103% (inactive).
Same read-out and setting: the figure for `CCCCNc1ccc2c3c(cccc13)C(=O)N(NCC(O)COc1ccc3c(C)cc(=O)oc3c1)C2=O` (stereo not given) is 93.1% (inactive); for `NS(=O)(=O)c1cccc(Nc2nc(SCC(=O)c3ccc(F)cc3)nc3ccccc23)c1` it is 27.4% (inactive).
Still for that read-out and setting: as for `Cc1cc(C(NC(=O)C2CC3(CC(Nc4cccc5c4C(=O)N(C4CCC(=O)NC4=O)C5=O)C3)C2)c2ccc3c(c2)OC(F)(F)O3)c(O)c2ncccc12` (stereo not given), the figure is 25.6% (inactive); as for `CCCn1c(NC(=O)c2cccc(C(N)=O)c2)nc2cc(CN3CCCCC3)ccc21`, 113% (inactive).
Turning to `C=CCSc1nnc(-c2ccc(-c3nc4ccc(Cl)cc4[nH]3)cc2)o1`, the growth was 27.8% (inactive).
Same read-out and setting: the figure for `COc1cc(CNC(=O)C[C@H](C)CCC=C(C)C)ccc1OCc1cn(-c2ccc(Cl)cc2Cl)nn1` is 89.3% (inactive); for `CCOC(=O)c1ccc(NC(=S)NC(=O)c2ccc(NC(=O)C(C)C)cc2OC)cc1` it is 62.6% (inactive); for `O=C1Nc2ccccc2/C1=C\c1ccc(OCC(=O)c2ccc(Br)cc2)cc1` it is 78.1% (inactive).
As to `FC(F)(F)c1cc2c(Cl)ncnc2n1CCC1CCOCC1`, the growth was 35% (inactive).
The same measure, in the same setting: as for `NNc1ncnc2sc3c(c12)CCN(Cc1ccccc1)C3`, the figure is 46.6% (inactive); as for `O=C(CSc1nc2sc3c(c2c(=O)n1-c1ccc(Cl)cc1)CCCC3)N/N=C/C=C/c1ccccc1`, -55.5% (active); as for `O=C1Nc2cc(-c3ccc(NS(=O)(=O)c4ccc([N+](=O)[O-])cc4)cc3)ccc2/C1=C/c1ccc[nH]1`, 6.1% (active).
As to `O=C(c1ccc(Cl)cc1)C1[C@H](c2ccccc2Cl)[C@@H](c2ccccc2)NC12C(=O)Nc1ccc(Cl)cc12` (stereo not given in full), the growth is -61.5% (active).
Still for that read-out and setting: the figure for `COc1ccc(NC2=C(I)C(=O)C(C)=C(C)C2=O)cc1` is 62.1% (inactive); for `C/C(=N/O)c1ccc(NC(=O)CSc2nnc(-c3ccc4nc(-c5ccc(Cl)cc5)[nH]c4c3)o2)cc1` it is 67.4% (inactive).
Still for that read-out and setting: the figure for `Nc1nnc(CS(=O)(=O)c2ccccc2)s1` is 108% (inactive).
The same measure, in the same setting: the figure for `COc1ccc(N=Nc2c(N)nn3c(-c4ccc5c(c4)C=S=C5)ccnc23)cc1` is 65.5% (inactive); for `N#CCc1nnc(NC(=O)c2ccc(-n3c(=O)[nH]c4ccccc4c3=O)cc2)s1` it is 104% (inactive).
`CCCN(CCC)S(=O)(=O)c1ccc(C(=O)O)cc1.CCCN(CCC)S(=O)(=O)c1ccc(C(=O)O)cc1.[Cl][Pt+2][Cl].[NH2-].[NH2-]`: the growth is 20.6% (inactive).
The same measure, in the same setting: as for `CC(=O)Nc1ccc(S(=O)(=O)Nc2ccc(-c3ccc4c(c3)NC(=O)/C4=C\c3ccc[nH]3)cc2)cc1`, the figure is 114% (inactive).
Same read-out and setting: the figure for `O=C(CCl)Nc1ccc(C(=O)/C=C/c2cc3ccccc3nc2Cl)cc1` is -78.3% (active) and 48.9% (inactive); for `COc1ccc(-c2nc3ccccc3n2CC(=O)N=Nc2c(O)[nH]c3ccc(Br)cc23)cc1` it is 83% (inactive).
In the case of `O=CNc1ccc(-n2cnc3cc(-c4ccc(O)cc4)ccc32)cc1`, the growth was 101% (inactive).
As to `Cn1cc(-c2cc3nc(-c4cn(C)c5ncccc45)cc(N)n3n2)c2cc(F)ccc21`, the growth was 61% (inactive).

Source of the values: PubChem BioAssay (NCI).
